Measured values from PubChem BioAssay (NCI).
The panel holds about 83,000 compounds, 20% with a hit somewhere; the sample as a whole holds those more often.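 Negative percent growth values reflect cell death: -40 means 40% of the cells present at the start died, and -100 means all died.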 Unmarked numbers belong to inactive results. Calls of active or inactive are those of the source. The calls were made as follows: active = growth percent below 10; inactive = the rest.

Tests used:
Test in all cases: NCI-60 one-dose screen, 48 h (100 = growth as untreated, 0 = no growth, -100 = all killed)
NCI-H226 lung = conditions: 10 µM
NCI-H322M lung = conditions: 10 µM
HOP-62 NSCLC = conditions: 10 µM
NCI-H460 lung = conditions: 10 µM
NCI-H522 lung = conditions: 10 µM
A549/ATCC NSCLC = conditions: 10 µM
COLO 205 colon = conditions: 10 µM
DU-145 prostate = conditions: 10 µM
K-562 leukemia = conditions: 10 µM
SF-268 CNS = conditions: 10 µM
SF-295 CNS = conditions: 10 µM
SF-539 CNS = conditions: 10 µM
HT29 colon = conditions: 10 µM
SNB-19 CNS = conditions: 10 µM
PC-3 prostate = conditions: 10 µM
MOLT-4 leukemia = conditions: 10 µM
SR leukemia = conditions: 10 µM
RPMI-8226 leukemia = conditions: 10 µM
SK-OV-3 ovarian = conditions: 10 µM
MDA-MB-468 breast = conditions: 10 µM unless noted

SMILES	growth (NCI-H226 lung)	growth (NCI-H322M lung) [%]	growth (HOP-62 NSCLC)	growth (NCI-H460 lung)	growth (NCI-H522 lung)	growth (A549/ATCC NSCLC)	growth (COLO 205 colon)	growth (DU-145 prostate) [%]	growth (K-562 leukemia)	growth (SF-268 CNS) [%]	growth (SF-295 CNS) [%]	growth (SF-539 CNS)	growth (HT29 colon)	growth (SNB-19 CNS) [%]	growth (PC-3 prostate)	growth (MOLT-4 leukemia)	growth (SR leukemia)	growth (RPMI-8226 leukemia)	growth (SK-OV-3 ovarian)	growth (MDA-MB-468 breast)
COc1ccc2[nH]cc(-c3nc(N)nnc3-c3cn(C)c4ncc(Br)cc34)c2c1	8.48% (active)	35	26.5%	1.08% (active)	-55.1% (active)	17.7%	-73.9% (active)	11.1	3% (active)	12.9	17	-3.25% (active)	-27.1% (active)	30	10.5%	2.27% (active)	3% (active)	-16% (active)	10.7%	-8.06% (active)
Cn1cc(-c2nc(N)nnc2-c2c[nH]c3ccccc23)c2cc(Br)cnc21	0.98% (active)	37.2	28.5%	4.09% (active)	-36.5% (active)	16.4%	-75.9% (active)	20.6	9.47% (active)	20.3	15	8.25% (active)	-27.2% (active)	44.9	13.3%	13.8%	8.01% (active)	13%	26.5%	-9.99% (active)
COc1ccccc1-n1cc(C#N)c(N)c1C(=O)c1ccc(Cl)cc1Cl	34.5%	48	38.2%	12.5%	-55.6% (active)	41.9%	19.6%	35.4	12.5%	47.3	19.9	-0.792% (active)	-14.7% (active)	30.1	18.8%	20.3%	11.5%	14.7%	14.9%	15.8%
O=C(CC(=O)Nc1ccc(Oc2ncnc3scc(Nc4n[nH]c(=S)s4)c23)cc1)Nc1ccc(Cl)cc1	67.8%	94.5	89.1%	85.5%	55.2%	83%	88.5%	97	71.3%	85	99.6	91.6%	106%	87.7	74%	60.2%	62.2%	86.8%	77.5%	-18.5% (active)
Cc1ccc2c(c1)C(=O)/C(=C/c1ccc([N+](=O)[O-])cc1)S2	52.2%	105	92%	92.5%	82.5%	99.6%	103%	104	69.9%	96.4	98.2	96.6%	79.1%	92.4	94.5%	107%	100%	65.2%	87.4%	84%
O=C(CN1CCN(c2ncnc3c2cnn3-c2ccccc2)CC1)Nc1ccc(Br)cc1	62.5%	77.2	84.6%	57.7%	-80.3% (active)	75.2%	70.6%	67.9	42.8%	58.8	83	82.3%	73.3%	69.3	49.1%	15%	40.3%	42.6%	76.7%	49.2%
CC1(C)CC[C@]2(C(=O)O)CC[C@]3(C)C(=CCC4[C@@]5(C)C[C@@H](O)[C@@H]6OC(c7cccc(F)c7)OC[C@@]6(C)C5CC[C@]43C)C2C1 (stereo not given in full)	39.9%	34.2	49.5%	27.6%	8.76% (active)	19.8%	15.2%	36.7	21.1%	55.6	42.7	70.2%	28.1%	45.7	32.1%	18.5%	22.4%	21.1%	82.7%	23.5%
CCOc1ccc(/C=N/NC(=O)Cn2nc(Cc3ccc(OC)cc3)c3onc(C)c3c2=O)cc1	6.7% (active)	62.1	7.48% (active)	-7.59% (active)	46.6%	0.727% (active)	50.4%	14.4	44.7%	19	20.4	-32.6% (active)	16.6%	29	18.3%	58.3%	29.8%	67.9%	-26.6% (active)	40.4%
O=C1NC2C=CC=CC2/C1=C1/SC(=S)N(C2CC(=O)N(c3ccc(Br)cc3)C2=O)C1=O (stereo not given)	91.3%	101	99.2%	100%	68.7%	99%	104%	97.5	55.1%	95.7	109	93.6%	98.1%	93.9	76.6%	70.5%	67.9%	50%	99.1%	84.2%
COc1ccc(OC)c(-n2cc(C#N)c(N)c2C(=O)c2ccc(Cl)cc2Cl)c1	51.3%	76.8	49.3%	32.9%	7.18% (active)	51.9%	32.6%	65.6	14.1%	56.2	28.4	25.6%	4.43% (active)	45.5	37.8%	29.8%	13.7%	39%	49.7%	19.8%
O=C(CSc1nc2ccccc2c(=O)n1-c1ccc(Cl)cc1)Nc1ccc(-c2nc3ccc([N+](=O)[O-])cc3[nH]2)cc1	0.985% (active)	72.4	0.0608% (active)	21.1%	32.7%	50.2%	11%	44.2	28.9%	38.4	23.7	28.6%	36.4%	48.7	-14.9% (active)	39.5%	38.2%	53%	40.2%	-35.6% (active)
COc1cc2oc(-c3cccc(C(=O)Nc4ccc(Cl)cc4)c3)cc(=O)c2c(OCCNC(=O)[C@@H](N)CO)c1OC	95.1%	55.3	87.6%	40.2%	-27.9% (active)	102%	40.9%	77	-53.3% (active)	69.9	99.4	23.9%	37.3%	25	48.3%	-40.4% (active)	-38.1% (active)	-23.4% (active)	115%	-85.6% (active)
COC(=O)CNC(=O)COc1c(OC)c(OC)cc2oc(-c3cccc(C(=O)Nc4ccc(Cl)cc4)c3)cc(=O)c12	-51.4% (active)	76.6	-34.4% (active)	12.6%	64.9%	75.4%	31%	33.6	50%	21.9	21.4	16%	58.4%	25.9	34.7%	88.6%	61.2%	53.7%	82.2%	94.6%
Cn1cc(-c2nnc(N)nc2-c2c[nH]c3ccccc23)c2cc(Br)cnc21	17.9%	65.2	50.6%	42.3%	15.1%	55.1%	32.4%	77	15.1%	57.4	37.2	50.2%	35.6%	66.6	45.7%	2.48% (active)	8.61% (active)	26.6%	60.6%	-3.61% (active)
O=C(Nc1ccc(OCC(=O)c2ccc(Cl)cc2)cc1)Nc1ccc(Cl)c(C(F)(F)F)c1	38%	49.1	47.6%	27.6%	-12.4% (active)	24.3%	-49.4% (active)	66.2	65.3%	46.5	27.5	47.3%	33.6%	21.3	7.67% (active)	45.3%	39.5%	12.2%	33%	26%
